According to the supplement of paper PMC6555819:

Tests used:
Assay in all cases: PBM binding z-score (relative to random genomic background probes); higher = stronger binding; sequences stand for … in GC…GCGATTGACAGCGTAGAATGAAGG
[1] = system: FXR:RXRa (NR concentration 270 nM, RXRa partner concentration 90 nM)
Method in brief: (§1)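 Antibodies against each partner of ligand-free nuclear receptor dimers (one per run) detected binding on custom Agilent 4×180K protein-binding microarrays after 1 h incubation. The double-stranded probes had 34-nt variable regions carrying direct-repeat seeds, single-nucleotide variants, half-site ablations and random human genomic background sequences. Binding z-scores, from regression-normalized fluorescence, use the random background probes as reference.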

[2] = system: LXRa:RXRa (NR concentration 270 nM, RXRa partner concentration 90 nM)
Method in brief: as §1

[3] = system: LXRa homodimer (NR concentration 270 nM)
Method in brief: as §1

[4] = system: LXRb:RXRa (NR concentration 270 nM, RXRa partner concentration 90 nM)
Method in brief: as §1

[5] = system: LXRb homodimer (NR concentration 270 nM)
Method in brief: as §1

[6] = system: PPARa:RXRa (NR concentration 270 nM, RXRa partner concentration 90 nM)
Method in brief: as §1

[7] = system: PPARg:RXRa (NR concentration 180 nM, RXRa partner concentration 90 nM)
Method in brief: as §1

[8] = system: PPARg:RXRa 270nM:90nM, anti-RXR (NR concentration 270 nM, RXRa partner concentration 90 nM)
Method in brief: as §1

[9] = system: PPARg:RXRa 30nM:10nM, anti-RXR (NR concentration 30 nM, RXRa partner concentration 10 nM)
Method in brief: as §1

[10] = system: PPARg:RXRa 90nM:30nM, anti-RXR (NR concentration 90 nM, RXRa partner concentration 30 nM)
Method in brief: as §1

[11] = system: PPARg:RXRa DBDmut IVT, anti-RXR (DBD mutation: RXRa K156A/R161A, NR concentration 270 nM, RXRa partner concentration 90 nM)
Method in brief: as §1

[12] = system: PPARg:RXRa IVT, anti-PPARg (NR concentration 270 nM, RXRa partner concentration 90 nM)
Method in brief: as §1

[13] = system: PPARg DBDmut:RXRa IVT, anti-PPARg (DBD mutation: PPARg1 K132A/R137A, NR concentration 270 nM, RXRa partner concentration 90 nM)
Method in brief: as §1

[14] = system: PPARg DBDmut IVT, anti-PPARg (DBD mutation: PPARg1 K132A/R137A, NR concentration 270 nM)
Method in brief: as §1

[15] = system: PPARg homodimer (NR concentration 180 nM)
Method in brief: as §1

[16] = system: PXR:RXRa (NR concentration 270 nM, RXRa partner concentration 90 nM)
Method in brief: as §1

[17] = system: PXR homodimer (NR concentration 270 nM)
Method in brief: as §1

[18] = system: RARa:RXR (NR concentration 270 nM, RXRa partner concentration 90 nM)
Method in brief: as §1

[19] = system: RARa homodimer (NR concentration 270 nM)
Method in brief: as §1

[20] = system: RARb:RXRa (NR concentration 270 nM, RXRa partner concentration 90 nM)
Method in brief: as §1

Sequence | PBM binding z-score [1] | PBM binding z-score [2] | PBM binding z-score [3] | PBM binding z-score [4] | PBM binding z-score [5] | PBM binding z-score [6] | PBM binding z-score [7] | PBM binding z-score [8] | PBM binding z-score [9] | PBM binding z-score [10] | PBM binding z-score [11] | PBM binding z-score [12] | PBM binding z-score [13] | PBM binding z-score [14] | PBM binding z-score [15] | PBM binding z-score [16] | PBM binding z-score [17] | PBM binding z-score [18] | PBM binding z-score [19] | PBM binding z-score [20]
CAAACTAGGTCAAAGGTAAAAGTCGAGCCAACCA | 5.4 | 4.12 | 0.676 | 3.51 | 0.646 | 6.67 | 13 | 10.3 | 12.5 | 12.1 | 8.99 | 9.08 | 2.75 | 1.05 | 2.75 | 3.48 | -0.123 | 5.33 | 0.696 | 4.21
TAGCCTAGATCATGGGCCAGTATACCACGCGAAC | -0.688 | -0.764 | -0.759 | -0.614 | -0.395 | -0.574 | 0.555 | -0.555 | -0.628 | -0.462 | 0.188 | 0.69 | -0.074 | -0.614 | -1.13 | -0.835 | -0.709 | -0.943 | -0.47 | -0.479
CAGCCTAGGTCAGGACCAGTATAGGAGGAACGTT | 1.48 | 0.848 | -0.0859 | 0.663 | -0.972 | 1.94 | 0.905 | 0.922 | -0.12 | 0.355 | 1.07 | 1.37 | -0.507 | -1.17 | 0.861 | 0.277 | -0.104 | 0.885 | 0.139 | 3.26
CATACAGGGTGAGCTAGGCCAGAGTAGGGACGGC | 0.0783 | -0.27 | -0.348 | -0.501 | -0.241 | 0.234 | 0.608 | -0.129 | -0.308 | -0.186 | 0.503 | 1.32 | -0.282 | -0.518 | -0.692 | -0.394 | -0.379 | -0.0235 | -0.0733 | 0.894
GCGACTGGGGCATCAGCAGGTTACCCTAACTTAA | -0.187 | -0.0714 | -0.26 | 0.646 | -1.16 | 1.32 | 0.617 | 0.949 | -0.87 | 0.118 | 3.51 | 2.87 | -0.922 | -0.0321 | 0.248 | 0.197 | -0.267 | 0.596 | -0.765 | 0.794
CGTCCAAGGTCAAAGGTCCGTGAAGAGATGACGG | 7.36 | 5.64 | 0.823 | 4.24 | 0.921 | 5.73 | 6.71 | 6.69 | 4.16 | 5.81 | 3.4 | 4.24 | 0.753 | 0.764 | 2.99 | 4.61 | 1.12 | 5.96 | 0.563 | 5.32
CCGAGTAGGTTATGGGCCATTCAGGCAACGGTGA | -0.39 | 0.176 | -0.0661 | -0.0151 | -0.497 | 1.58 | 2.14 | 3.47 | 1.22 | 3.06 | 3.19 | 2.58 | -0.937 | -0.608 | 1.06 | -0.326 | -0.187 | -0.0932 | -0.148 | 0.816
ATATGTAGGTTATCCGGTCATTCAGTTTGCGCAT | 1.83 | 2.69 | 4.12 | 1.78 | 1.15 | 3.71 | 5.51 | 5.16 | 2.68 | 4.49 | 7.35 | 6.98 | 1.53 | 1.86 | 0.982 | 1.65 | 1.86 | 1.65 | 0.474 | 2.19
CCTACTGGGCCACGAAAGGTCATTGTTTCAGTGA | 3.44 | 5.19 | 5.22 | 4.29 | 0.43 | 4.61 | 4.26 | 4.79 | 1.73 | 4.24 | 5.79 | 6.05 | 1.13 | 0.571 | 3.37 | 5.45 | 2.06 | 5.42 | 0.917 | 4.06
CGTCCAAGGGCAAGGTCAGTGAAAGAGACTCGAA | 1.95 | 1.58 | -0.119 | 1.22 | -0.836 | 2.75 | 0.977 | 1.31 | -0.324 | 0.436 | 0.735 | 1.62 | -1.01 | -1.55 | 0.963 | 1.68 | -0.101 | 2.16 | 0.0198 | 3.94
TCATATAGGTAATACAGGTCAAAGTCGGCATCTA | 3.34 | 5.45 | 7.33 | 4.42 | 1.69 | 4.33 | 3.55 | 4.08 | 4.34 | 4.27 | 4.69 | 4.55 | 2.09 | 2.09 | 2.8 | 3.34 | 1.5 | 3.94 | 2.09 | 2.49
GGAACGAGGGCATTCGCGTTGATAGCATGGCGAT | 0.794 | 1.04 | -0.65 | 0.18 | -0.618 | 1.5 | 0.776 | 0.655 | -0.361 | 0.136 | 2.08 | 1.86 | -0.525 | -0.616 | -0.126 | 0.744 | -0.0684 | 0.449 | -0.431 | 1.71
AGTCAAAGATCAGGACGAGGTAACGTAAAGCACG | 0.107 | -0.519 | -0.426 | -0.362 | -0.522 | 0.273 | 1.18 | 0.619 | 0.0734 | 0.677 | -0.64 | 0.122 | 0.0525 | 0.169 | -0.153 | -0.236 | -0.419 | 0.336 | 0.445 | 0.247
TCTCGGAGGACACGAAAGGTCAAAGCTCGACATC | 4.46 | 5.45 | 6.31 | 4.92 | 0.987 | 4.72 | 2.15 | 3.75 | 2.79 | 3.33 | 1.72 | 2.11 | -0.166 | -0.0155 | 3.27 | 5.39 | 1.21 | 5.48 | 1.41 | 4.55
ATATGTAGGCTAAGGGTCATTCAGGTTGGTTCGC | 3.79 | 3.76 | 1.84 | 3.73 | 1.39 | 6.17 | 10.2 | 8.9 | 9.28 | 9.65 | 5.51 | 6.21 | 1.21 | 1.43 | 2.35 | 4.78 | 1.76 | 4.17 | 0.917 | 3.36
